# SENP7 inh: inhibitors of human SENP7 protease | 1.5% of 330,000 active | inhibition, % at 5 µM | Q9BQF6 | recombinant SENP7, Z-RLRGG-aminoluciferin luminescence, 40 min;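 active = inhibition above about 50% at the single test dose, limit read from the data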;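 note: plate controls were DMSO with enzyme for no effect and no enzyme buffer wells for full effect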
# SENP6 block: SENP6 protease inhibition; 1.8% of 330,000 active; Q9GZR1; Recombinant SENP6 catalytic domain, aminoluciferin luminescence; AID 2599; inhibition, % at 10 µM;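 active = inhibition above about 50% at the single tested dose, limit read from the data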;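 note: plate controls were DMSO wells with enzyme for no effect and DMSO wells lacking enzyme for full effect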
# SENP8 block-1: SENP8 protease inhibition; Q96LD8; purified SENP8, Z-RLRGG-aminoluciferin cleavage, luminescence; inhibition, % at 10 µM; 1.2% of 330,000 active; in the data active = inhibition above about 50%
# AHR act: human AHR activation; activation, % at 5 µM; P35869; AID 2796; AHR-responsive luciferase reporter cells, luminescence; 2.5% of 320,000 active; in the data active = activation above about 47%;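 note: 0% = vehicle wells and 100% = reference agonist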
# Target sequence (P35869 whole entry, looked up): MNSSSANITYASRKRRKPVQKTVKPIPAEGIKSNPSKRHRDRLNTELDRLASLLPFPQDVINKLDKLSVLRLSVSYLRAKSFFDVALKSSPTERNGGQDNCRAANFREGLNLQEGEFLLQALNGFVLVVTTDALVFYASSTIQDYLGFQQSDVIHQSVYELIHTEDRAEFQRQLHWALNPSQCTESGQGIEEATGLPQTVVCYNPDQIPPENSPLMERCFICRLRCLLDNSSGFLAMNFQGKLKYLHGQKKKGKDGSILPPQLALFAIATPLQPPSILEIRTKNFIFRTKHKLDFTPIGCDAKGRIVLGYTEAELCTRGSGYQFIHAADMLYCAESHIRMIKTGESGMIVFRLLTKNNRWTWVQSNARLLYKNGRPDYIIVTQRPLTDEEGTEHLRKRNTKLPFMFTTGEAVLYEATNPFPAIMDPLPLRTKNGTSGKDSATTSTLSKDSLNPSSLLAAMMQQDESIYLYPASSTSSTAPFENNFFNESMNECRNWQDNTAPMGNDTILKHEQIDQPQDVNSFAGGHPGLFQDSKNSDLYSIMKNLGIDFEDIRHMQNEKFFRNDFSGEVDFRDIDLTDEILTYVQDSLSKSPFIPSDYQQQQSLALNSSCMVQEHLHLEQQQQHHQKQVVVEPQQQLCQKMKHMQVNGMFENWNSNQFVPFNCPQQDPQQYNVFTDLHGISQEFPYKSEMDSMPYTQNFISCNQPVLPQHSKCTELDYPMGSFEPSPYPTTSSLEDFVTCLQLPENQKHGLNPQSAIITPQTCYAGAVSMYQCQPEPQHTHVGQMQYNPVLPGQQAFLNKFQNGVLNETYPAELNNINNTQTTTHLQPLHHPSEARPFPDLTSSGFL
# SENP8 block-2: inhibitors of human SENP8 protease | Q96LD8 | recombinant SENP8, Nedd8 substrate fluorescence | inhibition, % at 20 µM | 0.64% of 360,000 active; in the data active = inhibition mostly above about 40%, no sharp cut-off; inactive = mostly below about 27%
# EBI2 block: antagonists of human EBI2 receptor. EBI2 beta-arrestin recruitment, luminescence, 7a,25-OHC stimulated. 0.81% of 360,000 active. inhibition, % at 5 µM. P32249; in the data active = inhibition above about 38%;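 note: enzyme fragment complementation signal reports receptor beta-arrestin coupling in cells; 0% = agonist plus DMSO wells and 100% = wells without agonist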
# An asterisk follows results filed as active; . = not tested or not shown. An excerpt weighted towards active compounds, which were near 5% of everything screened.
SMILES,SENP7 inh,SENP6 block,SENP8 block-1,AHR act,SENP8 block-2,EBI2 block
O=C1NC(c2cccnc2)Nc2sc3c(c21)CCCC3 (configuration not stated),-5,-13,-7,56*,-304,-3
Nc1ccc2ccc3cccc[n+]3c2c1,0,0,-3,23,-75,7
CC(C(N)=O)N1CC(c2ccc(Cl)cc2)CC1=O (configuration not stated),-8,-13,0,0,18,-9
CC1=NN(c2ccccc2)C(=O)C1/C=C1\C(=O)NC(=O)N(c2cc(C)cc(C)c2)C1=O (configuration not stated),4,10,-1,14,40*,-8
Cc1cccc(N=Cc2c(O)n(-c3ccccc3C)c(=O)[nH]c2=O)c1,1,-20,-3,1,-87,-8
CCC(N)Cc1c[nH]c2ccccc12 (configuration not stated),3,5,5,.,18,-2
CCn1cc(C(=O)c2cccs2)c2ccccc21,-4,-3,-5,49*,3,-8
COC(=O)[C@@H]1[C@@H](C(=O)OC)C2(c3ccccc3-c3ccccc32)N(c2ccc(Cl)cc2)N1C#N,6,-15,-1,-1,0,45*
O=c1[nH]c(O)c(N=Nc2ccc3c(c2)OCCO3)c(=O)[nH]1,1,19,-14,10,-25,5
O=C1C=C(N2CC2)c2ccccc2C1=O,.,.,.,.,64*,-25
C/C(=N\NC(N)=O)c1c(O)n(C)c(=O)n(C)c1=O,-2,-17,0,5,8,4
CCCCn1c(NC(=O)c2ccc(Br)o2)c(C(=O)OCC)c2nc3ccccc3nc21,14,75*,62*,19,-372,16
CCOC(=O)c1c(C)n(Cc2ccco2)c2ccc(O)cc12,-9,5,-25,47*,13,11
Cc1nc2cc(C(=O)N3CCC4(CC3)OCCO4)ccc2n1-c1ccc(Br)cc1,10,-3,-4,56*,-6,0
C=C(C)CSc1nnc([C@@H](N)Cc2ccccc2)o1,-6,-8,1,-1,17,15
CC1CCN(c2cc(Br)c([N+](=O)[O-])cc2F)CC1,-3,-6,-3,1,40,5
CCCCCSc1cc(O)c(C(CNC)C(C)C)cc1OC (configuration not stated),-10,-7,-10,7,8,2
Cc1ccc2c(c1)N(C(=O)CCC(=O)N1CCC3(CC1)OCCO3)CC(C)O2 (configuration not stated),-1,-1,2,-1,5,1
C[n+]1c(-c2ccccc2)c2cc(N)ccc2c2ccc(N)cc21,95*,82*,93*,22,95*,-26
N#CC1c2ccccc2-n2nncc2CN1Cc1cc(Cl)cc(Cl)c1 (configuration not stated),.,.,.,.,3,43*
Cc1ccccc1-n1c(O)c(C=Nc2ccc(N(C)C)cc2)c(=O)[nH]c1=O,2,-3,8,61*,10,-10
COP(=S)(OC)c1c(C)nn(CCC#N)c1NC(=O)c1ccc(Cl)cc1,2,-6,-12,5,14,0
CC1CN=C(NCc2ccc(F)cc2)S1 (configuration not stated),-5,-1,1,-2,9,-5
O=C(O)c1ccc2c(c1)C1C(Cl)C(Sc3ccccc3[N+](=O)[O-])CC1C(c1cccc([N+](=O)[O-])c1)N2 (configuration not stated),.,.,.,.,49*,-6
CC(C)CN1Cc2cc(-c3ccccc3)ccc2-n2nncc2C1,.,.,.,.,1,-4
SMILES,SENP7 inh,SENP6 block,SENP8 block-1,AHR act,SENP8 block-2,EBI2 block
Cc1ccc(N2C(=O)NC(=O)/C(=C/C=C/c3ccco3)C2=O)cc1,7,-4,-5,4,4,45*
O=c1cccc2n1CC1CC2CN(c2nc(N3CCCCC3)nc(N3CCCCC3)n2)C1 (configuration not stated),-8,-3,0,2,5,-12
O=c1[nH]c(=S)n(C2CC2)c(O)c1/C=N/Nc1cccc2ccccc12,-2,-1,-12,76*,-70,-6
CN1CCN(c2ccc(N)cc2)CC1,-2,2,11,0,51*,4
O=C1NC(=O)N(CCNc2ncc(C(F)(F)F)cc2Cl)C(=O)C1Cc1ccc(Cl)cc1 (configuration not stated),-3,-1,-4,-1,23,-2
CN1CCc2nc3sc(C(=O)NC4CC4)c(N)c3cc2C1,13,11,3,55*,-96,-7
CC(C)(C)n1cc(C(=O)c2ccccc2OCCCF)cn1,8,-15,-7,3,-2,13
CC(N)Cc1c[nH]c2c1ccc1ccccc12 (configuration not stated),2,1,-2,49*,-50,-9
O=c1[nH]c(=S)[nH]c(O)c1N=Nc1ccc2c(c1)OCO2,85*,89*,82*,75*,28,6
CCN(CC)C(=O)c1ccc2c(c1)C1C(Cl)C(Sc3ccccc3[N+](=O)[O-])CC1C(C(=O)O)N2 (configuration not stated),6,12,14,-2,44*,0
O=C(NCC(c1cccnc1)N1CCN(c2ccccc2F)CC1)Oc1ccccc1 (configuration not stated),5,3,6,-1,12,4
COc1ccc(N2C(=O)NC(=O)/C(=C\c3ccccc3[N+](=O)[O-])C2=O)cc1,-5,23,-2,5,-2,1
Cc1cccc(-n2c(O)c(/C=C3/C(c4ccccc4)=Nc4ccccc43)c(=O)[nH]c2=O)c1,-7,-5,-7,76*,-20,3
O=C(Cn1ncn2c(cc3cc(F)ccc32)c1=O)N1CCC2(CC1)OCCO2,16,5,-8,1,-300,-2
CCN1CCN(c2ccc(N)cc2)CC1,-12,-10,-14,-2,12,-6
CCCCn1c(=O)c(C(=O)Nc2ccccc2N)c(O)c2ccccc21,-12,-2,-13,48*,-400,-19
O=C1NC(=O)N(c2ccccc2)C(=O)/C1=C\c1ccc([N+](=O)[O-])s1,20,20,17,0,.,.
COc1ccc(O)c2c(=O)c3c(OC)cc4c(c3oc12)C1C=COC1O4 (configuration not stated),-2,-7,4,5,16,53*
O=C1NC(=O)C2(Cc3cc([N+](=O)[O-])ccc3N3CCN(C(=O)c4ccccc4)CC32)C(=O)N1 (configuration not stated),-5,-13,0,-2,20,0
CN1C(=O)NC(=O)/C(=C/c2ccc([N+](=O)[O-])s2)C1=O,6,50,33,4,58*,-5
CCOC(=O)c1c(C)n(Cc2ccc(F)cc2)c2ccc(O)cc12,3,-10,-8,5,6,-7
